Source: PubChem BioAssay (NCATS)
Results filed as inconclusive are left out. A call without a number means that no potency is given here. Activity calls are given as the source filed them. Unless noted, calls follow the shape of the dose curve; as a rule, active = well fitted curve in the direction sought with a large enough effect in the repeat runs; inconclusive = weak or mixed curves; inactive = no such curve, though single readings can be large; an effect the other way counts as inactive or inconclusive.

What was measured:
[1] = target: Calcium and integrin-binding protein 1 (Homo sapiens) (UniProt Q99828); assay: Primary qHTS for Identification of Calcium Integrin Binding Protein 1 (CIB1) Competitor (AID 1508620; active = well fitted curve in the direction sought with a large enough effect; an effect the other way counts as inactive or inconclusive;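 also: GST tagged CIB1 binding a fluorescein labelled alphaIIb integrin peptide tracer; top concentration of the series differs between compounds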)
Calcium and integrin-binding protein 1 (Homo sapiens), sequence (Q99828 whole entry, looked up): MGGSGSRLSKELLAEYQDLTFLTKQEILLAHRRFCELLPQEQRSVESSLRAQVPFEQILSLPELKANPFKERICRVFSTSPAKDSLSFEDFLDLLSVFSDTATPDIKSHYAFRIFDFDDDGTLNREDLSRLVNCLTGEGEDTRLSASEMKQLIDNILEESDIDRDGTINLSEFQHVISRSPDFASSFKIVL
Summary of the method: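 CIB1-GST (1 uM final) and compound incubated 15 min at room temperature before adding FITC-alphaIIb peptide tracer (100 nM final). Competition for binding read by fluorescence polarization (ex 480, em 540) after another 15 min at room temperature.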

[2] = target: Cytochrome P450 2D6 (Homo sapiens) (UniProt P10635); assay: Cytochrome P450 family 2 subfamily D member 6 (CYP2D6) small molecule antagonists: luciferase biochemical (cell-free) qHTS assay (AID 1645840); also: nearly all actives have a fitted effect of over 55% in size; also: potency is read from the fitted curve at half-maximal effect
Cytochrome P450 2D6 (Homo sapiens), sequence (P10635 whole entry, looked up): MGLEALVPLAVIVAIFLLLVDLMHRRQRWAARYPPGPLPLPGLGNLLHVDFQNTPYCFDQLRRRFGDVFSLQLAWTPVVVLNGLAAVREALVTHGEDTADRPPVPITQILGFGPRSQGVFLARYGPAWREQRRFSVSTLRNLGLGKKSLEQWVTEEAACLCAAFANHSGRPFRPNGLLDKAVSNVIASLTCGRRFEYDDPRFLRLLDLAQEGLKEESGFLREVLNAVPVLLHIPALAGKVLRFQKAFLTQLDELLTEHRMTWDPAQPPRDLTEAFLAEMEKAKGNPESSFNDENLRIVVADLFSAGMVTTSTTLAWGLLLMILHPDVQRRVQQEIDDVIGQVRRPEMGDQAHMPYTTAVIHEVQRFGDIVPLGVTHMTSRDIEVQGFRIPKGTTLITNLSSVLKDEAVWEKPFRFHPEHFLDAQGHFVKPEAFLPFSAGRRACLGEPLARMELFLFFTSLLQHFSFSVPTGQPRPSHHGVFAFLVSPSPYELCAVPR
Summary of the method: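 P450-Glo CYP2D6 system: proluciferin substrate converted by enzyme to luciferin, read by luminescence proportional to activity. Enzyme-substrate mix with compound 10 min at room temperature, then NADPH regeneration 1 h before detection reagent.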

Compound | Potency [1] | Potency [2]
COc1ccc2c(c1)C(C(=O)N(Cc1ccc(N(C)C)cc1)c1ccc(C(C)C)cc1)CCC2 (stereo unspecified) | inactive | inactive
Cc1cc2sc(NC(=O)Cc3ccccc3)nc2cc1Cl | inactive | inactive
O=C(C1CCCCC1)N(CCN1CCN(c2ccccc2O)CC1)c1ccccn1 | inactive | 10.7 µM (active)
COc1cc(Br)c(S(=O)(=O)Nc2ccc(Cl)c(O[C@@H]3CCN(C)C3)c2)cc1OC | inactive | 15.1 µM (active)
Fc1ccc(-c2nc(-c3ccccc3F)[nH]c2-c2ccncc2)cc1 | inactive | 1.2 µM (active)
Cc1nnc(-c2ccc(-c3ccc(C(=O)Nc4ccc(O)c(N5CCN(C)CC5)c4)cc3)c(C)c2)o1 | inactive | inactive
COc1cc2ncnc(Nc3cccc(I)c3)c2cc1OC | inactive | 12 µM (active)
COc1ccc2nc(-c3cc(OC)c(OC)c(OC)c3)cc(C(=O)NCC(=O)Nc3ccc(C(C)=O)cc3)c2c1 | inactive | inactive
CC(=O)Nc1cccc(Nc2ncnc(N3CCC(OCc4ccc(OC(F)(F)F)cc4)CC3)n2)c1C | inactive | inactive
C[C@H](Oc1cc(-n2cnc3ccc(CN4CCN(C)CC4)cc32)sc1C(N)=O)c1ccccc1C(F)(F)F | inactive | 21.3 µM (active)
NC(=O)c1cnc(N[C@@H]2CCCC[C@H]2N)nc1Nc1cccc(-n2nccn2)c1 | inactive | 19 µM (active)
COc1cc(F)c(C(C)C)cc1-c1ccc(C(F)(F)F)cc1CN1C(=O)OC(c2cc(C(F)(F)F)cc(C(F)(F)F)c2)C1C (stereo unspecified) | inactive | inactive
O=c1ccc2ccc(OCCCCN3CCN(c4cccc5sccc45)CC3)cc2[nH]1 | inactive | 1.34 µM (active)
CC1(NC(=O)c2ccc(C#Cc3cccc(F)c3)cn2)COC1 | inactive | inactive
COc1ccc(CN2CCN(C(=O)CCNC(=O)c3ccc(C(C)(C)C)cc3)CC2)cc1 | inactive | 15.1 µM (active)
NC(=O)c1nc(Nc2ccccc2)sc1NC(=O)C1CCCCC1 | inactive | inactive
O=C(NC1CCN(CCCCC2(C(=O)NCC(F)(F)F)c3ccccc3-c3ccccc32)CC1)c1ccccc1-c1ccc(C(F)(F)F)cc1 | inactive | 1.07 µM (active)
Cc1ccc(NC(=O)C(C)C)cc1C1CCN(Cc2ccc(Oc3ccc(F)c(F)c3)cc2)CC1 | inactive | 5.35 µM (active)
CCN(CC)CCCS(=O)(=O)N[C@H](CCc1ccccc1)c1nc(Cc2ccc(Br)cc2)no1 | inactive | 6.01 µM (active)
COc1cc2c(cc1-c1c(C)noc1C)ncc1[nH]c(=O)n(C(C)c3ccccn3)c12 (stereo unspecified) | inactive | inactive
O=C(NCCCc1ccccc1)C1CCC(CNS(=O)(=O)c2cccc3nsnc23)CC1 (stereo unspecified) | inactive | 10.7 µM (active)
O=C(Nc1ccc(C(O)(C(F)(F)F)C(F)(F)F)cc1)c1ccc(C(F)(F)F)cc1 | inactive | 19 µM (active)

Compound | Potency [1] | Potency [2]
CCOC(=O)N1CCC(N2CCC[C@@H](NC(=O)c3ccccc3C)C2)CC1 | inactive | 16.9 µM (active)
Cc1nc2c(C(F)(F)F)cccc2nc1-c1ccc(-c2cccc(S(C)(=O)=O)c2)cc1 | inactive | inactive
CNc1cc2[nH]c(=O)n(-c3ccc(NC(=O)NS(=O)(=O)c4ccc(Cl)s4)cc3)c(=O)c2cc1F | inactive | inactive
Cc1ccc(S(=O)(=O)NCc2ccc(C(=O)NCCN(Cc3ccccc3)C(C)C)cc2)cc1 | inactive | 12 µM (active)
Nc1nccc(-c2c(-c3ccc(F)cc3)ncn2C2CCCCC2)n1 | inactive | 15.1 µM (active)
COc1cc(CCc2cc(NC(=O)c3ccc(N4CC(C)NC(C)C4)cc3)n[nH]2)cc(OC)c1 (stereo unspecified) | inactive | 12 µM (active)
O=C(NCCCCN1CCN(c2cccc(Cl)c2Cl)CC1)c1cc2ccccc2s1 | inactive | 0.301 µM (active)
O=C(NS(=O)(=O)c1ccc(Br)s1)c1ccc(Cl)cc1Cl | inactive | inactive
N#Cc1ccc(COc2ccc(-c3cccc4nc(NC(=O)C5CC5)nn34)cc2)cn1 | inactive | inactive
COc1cccc(N2CCN(C3=Nc4c(F)cccc4[C@H](CC(=O)O)N3c3cc(C(F)(F)F)ccc3OC)CC2)c1 | inactive | inactive
CC(=O)NC[C@H]1CN(c2ccc(N3CCSCC3)c(F)c2)C(=O)O1 | inactive | inactive
CCC(CC)C(c1ccc(Nc2nc3ccccc3s2)cc1)n1cncn1 (stereo unspecified) | inactive | 2.39 µM (active)
CC(C)[C@@H](c1ccc(C(F)(F)F)cc1CN(Cc1cc(C(F)(F)F)cc(C(F)(F)F)c1)c1nnn(C)n1)N1CCC(C(=O)O)CC1 | inactive | 12 µM (active)
CC[N+]1(C/C2=C/CCCCCC2)CCC(NC(=O)C2c3cc(Cl)ccc3Oc3ccc(Cl)cc32)CC1 (stereo unspecified) | inactive | 0.425 µM (active)
CC(C)(C[C@@](O)(Cc1cc2ccncc2[nH]1)C(F)(F)F)c1cc(F)ccc1O | inactive | 0.134 µM (active)
Cc1cn2cc(C(=O)N(C)CCO)cc(NC3CCOc4cccc(C)c43)c2n1 (stereo unspecified) | inactive | inactive
COC(=O)C(Cc1ccc(OCCn2c(=O)sc3cc(C(=O)c4ccccc4)ccc32)cc1)C(=O)OC | inactive | inactive
Cc1cc(C)nc(SCC(=O)Nc2ncc(Cc3cccc4ccccc34)s2)n1 | inactive | inactive
CC(NC(=O)Cc1cc(F)cc(F)c1)C(=O)NC1C(=O)N(C)c2ccccc2-c2ccccc21 (stereo unspecified) | inactive | inactive
C=CCCN1CCC2(CC1)CN(C(=O)c1c(F)cccc1F)c1ccc(Cl)cc12 | inactive | 0.019 µM (active)
CC(C)c1cc2c(N3CCN(C4=NCC(C)(C)S4)CC3)ncnc2s1 | inactive | 3.01 µM (active)
